Measurements reported in PubChem BioAssay AID720664 (National Center for Advancing Translational Sciences (NCATS), 2013).
Results filed as inconclusive are left out. Unmarked numbers belong to inactive results. The source made the active and inactive calls. The call rests on the fitted dose curve; in most records, active means well fitted inhibition curve with a large enough effect; inconclusive means small, poorly fitted or top-dose-only effect; inactive means flat fitted curve, though single readings scatter.

Each compound was assayed against Galactokinase (Homo sapiens) (UniProt P51570) (assay: qHTS for Inhibitors of Human Galactokinase (GALK): SAR round 3). Details: ADP detection luminescence, 1 h; series mostly up to 57.5 µM; activity change, negative = inhibition: at the top concentration.
Sequence of Galactokinase (Homo sapiens) (P51570 whole entry, looked up): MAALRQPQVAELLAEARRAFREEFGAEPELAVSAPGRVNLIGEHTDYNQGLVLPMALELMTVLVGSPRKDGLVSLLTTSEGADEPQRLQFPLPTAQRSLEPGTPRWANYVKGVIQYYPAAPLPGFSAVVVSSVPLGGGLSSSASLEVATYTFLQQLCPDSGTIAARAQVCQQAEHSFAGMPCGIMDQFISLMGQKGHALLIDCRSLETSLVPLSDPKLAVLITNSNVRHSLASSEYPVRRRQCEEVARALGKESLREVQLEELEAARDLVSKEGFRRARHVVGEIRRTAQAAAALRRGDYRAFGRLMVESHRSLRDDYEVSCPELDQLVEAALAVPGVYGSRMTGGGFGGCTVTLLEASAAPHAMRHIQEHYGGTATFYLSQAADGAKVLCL
From the text: Inherited deficiency of galactose-1-phosphate uridyltransferase (GALT) can result in a potentially lethal disorder called Classic Galactosemia (OMIM 230400). Several lines of evidence indicate that an elevated level of galactose-1-phosphate (gal-1-p), the product of galactokinase (GALK), is a major, if not sole, pathogenic mechanism in patients with classic galactosemia. Therefore, finding inhibitors of GALK is a potential novel therapy for this inherent metabolic disease and is the long term goal of this project. Active compounds observed in the qHTS GALK assay (AID: 1868) were cherry picked and re-screened for validation. GALK (provided by Kent Lai) was assayed using ATP and D-(+)-Galactose (Sigma-Aldrich cat# G0750) as substrates. Promega ADP-Glo technology was used to detect the ADP product formed after the kinase reaction. Kinase reactions with and without GALK were used as negative and positive controls together with Protein Tyrosine Phosphatase CD45 inhibitor (EMD Bioscience cat# 540215) which is shown to inhibit GALK activity. Decrease in activity corresponds to inhibition of the enzyme, the desired outcome for this assay. NIH Molecular Libraries Probe Production Network [MLPCN] NIH Chemical Genomics Center [NCGC] Grant: MH085689-01 PI Name: Kent Lai, University of Utah
Three uL/well of ATP-buffer solution (35 uM ATP, 20mM HEPES pH8.0, 5 mM MgCl2, 60 mM NaCl, 1 mM DTT, 0.01% BSA final concentration) was dispensed into 1536-well, assay plates (Greiner, solid white medium-binding plates) with Aurora Discovery BioRAPTR Flying Reagent Dispenser (FRD; Beckton-Dickenson). Compound and control solution (23 nL) was transferred to the assay plate using the Kalypsys 1536-pin tool apparatus. One uL/well GALK-galactose solution (5 nM GALK, 100 uM galactose, 20 mM HEPES pH8.0, 5 mM MgCl2, 60 mM NaCl, 1 mM DTT, 0.01% BSA final concentration) was then added using the FRD yielding a total kinase reaction volume of 4 uL/ well. After 1 hour of room temperature incubation, 4 uL Kinase-Glo Plus reagent was added for a final assay volume of 8 uL/well. Luminescence was detected with the ViewLux plate reader (Perkin Elmer, Waltham, MA) after 2 min incubation using a 1 sec exposure time and 2x binning.
For `CC(=O)Nc1ncc(S(=O)(=O)N2CCOCC2)s1`, the “activity change, negative = inhibition” value was -1.9%. For `Cc1ccc2nc(NC3=NC(c4[nH]ncc4Cl)C4=C(CCCC4=O)N3)oc2c1` (centres undefined), the “activity change, negative = inhibition” value was 13.9%. For `CCCc1ccc(NC(=O)c2ccc3c(c2)NC(=O)CS3)cc1`, the “activity change, negative = inhibition” value was 3.14%. `Cn1cc(Br)c(C2N=C(Nc3nc4ccccc4o3)NC3=C2C(=O)CCC3)n1` (centres undefined) was tested, and the Potency was 9.68 µM (active). For `O=C1CCCC2=C1C(c1[nH]ncc1Cl)N=C(Nc1nc3ccc(F)cc3o1)N2` (centres undefined), the “activity change, negative = inhibition” value was 0.665%. For `CC1=C(C(=O)Nc2nccs2)C(c2ccccc2Br)N=C(Nc2nc3ccccc3o2)N1` (centres undefined), the “activity change, negative = inhibition” value was -26.6%. For `Cn1cc(Cl)c(C2N=C(Nc3nc4ccccc4o3)NC3=C2C(=O)CCC3)n1` (centres undefined), the Potency was 12.2 µM (active). For `Cc1cccc2nc(NC3=NC(c4[nH]ncc4Cl)C4=C(CCCC4=O)N3)oc12` (centres undefined), the “activity change, negative = inhibition” value was -0.192%. In the case of `CC1=C(C(=O)Nc2nncs2)C(c2nn(C)cc2Cl)N=C(Nc2nc3ccccc3o2)N1` (centres undefined), the Potency is reported as 17.2 µM (active).
